Test results reported in the supplement of paper PMC9950053.
Where a name gives a salt, the structure may show the parent alone.

These molecules were tested on Danio rerio larvae (5 dpf) (assay: startle (activity period 16 minus period 15, 20-s interval sound) minus DMSO control (percentage points); higher = stronger startle response than DMSO larvae). Conditions: 10 µM; exposure time: 3 h pre-incubation + 3 h imaging.
In short: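 At 28.5 °C, 5 dpf wild-type zebrafish larvae were treated with compounds (10 µM final) for 3 h ahead of and 3 h during imaging at one frame every 6 s. Tracks came from Z-LaP Tracker, discarding detections under 0.5 probability and any larva moving under 1% of the time. Each behavioural value is the difference, in percentage points, between the treated group mean and the control mean, with 48 larvae per group and 844 in the control.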

| Compound | startle |
| --- | --- |
| C=C1[C@H](CO)[C@@H](O)C[C@@H]1n1cnc2c(=O)[nH]c(N)nc21 [Entecavir] | 3.99 |
| CC(C)Nc1cccnc1N1CCN(C(=O)c2cc3cc(NS(C)(=O)=O)ccc3[nH]2)CC1 [Delavirdine mesylate] | -4.71 |
| CC(C)N(CCCCOCC(=O)NS(C)(=O)=O)c1cnc(-c2ccccc2)c(-c2ccccc2)n1 [Selexipag] | 1.3 |
| COc1ccccc1OCCNCC(O)COc1cccc2[nH]c3ccccc3c12 (configuration not stated) [Carvedilol] | 3.72 |
| Nc1nc2c(ncn2COCCO)c(=O)[nH]1 [Acyclovir] | -0.609 |
| Cc1cccc(CN2CCN(C(c3ccccc3)c3ccc(Cl)cc3)CC2)c1 (configuration not stated) [Meclizine dihydrochloride] | -7.54 |
| C[C@H]1C[C@@H]2[C@H]([C@@H](O)C[C@@]3(C)[C@H]2CC[C@]3(O)C(=O)CO)[C@@]2(C)C=CC(=O)C=C12 [Methylprednisolone] | 0.408 |
| OC(CNCC(O)C1CCc2cc(F)ccc2O1)C1CCc2cc(F)ccc2O1 (configuration not stated) [Nebivolol hydrochloride] | -4.81 |
| CC(C)C(=O)Nc1ccc([N+](=O)[O-])c(C(F)(F)F)c1 [Flutamide] | -5.6 |
| C[C@@H](O[C@H]1OCCN(Cc2n[nH]c(=O)[nH]2)[C@H]1c1ccc(F)cc1)c1cc(C(F)(F)F)cc(C(F)(F)F)c1 [Aprepitant] | -6.24 |
| CC1(C)O[C@@H]2[C@@H](CO[C@@]3(COS(N)(=O)=O)OC(C)(C)O[C@@H]23)O1 [Topiramate] | -0.863 |
| CC(=O)O[C@]1(C(C)=O)CC[C@H]2[C@@H]3C=C(C)C4=CC(=O)CC[C@]4(C)[C@H]3CC[C@@]21C [Megestrol Acetate] | -12.5 |
| O=C(O)c1cc(/N=N/c2ccc(S(=O)(=O)Nc3ccccn3)cc2)ccc1O [Sulfasalazine] | -1 |
| CC(C)(C(=O)c1cccnc1)c1cccnc1 [Metyrapone] | -0.289 |
| Nc1ccn([C@@H]2O[C@H](CO)[C@@H](O)C2(F)F)c(=O)n1 [Gemcitabine hydrochloride] | 2.17 |
| C#C[C@]1(O)CC[C@H]2[C@@H]3CCC4=CC(=O)CC[C@@H]4[C@H]3CC[C@@]21CC [Levonorgestrel] | -4.23 |
| COc1cc2nc(N3CCN(C(=O)c4ccco4)CC3)nc(N)c2cc1OC [Prazosin hydrochloride] | 4.64 |
